The results in this text go back to PubChem BioAssay.

System in the first test: not listed separately
In words: JC-1 mitochondrial potential readout, lung cancer cells – cell-based, A549, JC-1 fluorescence, basal, 24 h, 100 nL, profiling panel (AID 1138).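 Further: A549 lung adenocarcinoma cells under basal conditions with no added stimulus; test concentration not given here.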 The note with it: higher = more signal.
For the compound `O[C@@H](Cc1ccccc1)[C@H]1C2C=CCCC(c3ccccc3)=C2CN1Cc1cccc(Cl)c1` (some centres not stated), the z-score was 2.09.

In the case of `COc1ccc([Si](C)(C)[C@H]2[C@H](CCO)O[C@@]3(C(=O)N(Cc4cccc(NC(=O)[C@H](C)O)c4)c4ccccc43)[C@@H]2C)cc1`, the z-score is -0.598.

`O=C1NC(=O)C2C1C=CC(C(O)Cc1ccccc1)N2Nc1ccccn1` (configuration not stated) gave a z-score of 1.78.

With `CC(CCC(=O)OC[C@H]1O[C@H](C#Cc2ccccc2)C=C[C@@H]1Oc1ccc(C)cc1)=NOC[C@@H](O)COCc1ccco1`, the z-score is -0.718.

As to `CC1CC/C=C\[C@H]2OC34C=CCN(Cn5nnc6ccccc65)C(=O)[C@H]3N(CCO)C(=O)[C@@H]4C2C(=O)O1` (some centres not stated), the z-score is -0.547.

Take `CCOC(=O)CCN1C(=O)[C@H]2[C@H]3[C@H](O)[C@H](O)CC(=NNC(=O)OCc4ccc(OC)cc4)[C@@H]3CC[C@H]2C1=O`: the z-score was 0.385.

Take `CCN1C(=O)[C@H]2[C@H]3[C@H](O)[C@H](O)CC(=NOC(C)CN4CCCCc5nc(C)c(C)cc54)[C@@H]3CC[C@H]2C1=O` (some centres not stated): the z-score worked out at 0.0743.

With `C#CCCCON=C1C[C@@H](O)[C@@H](O)[C@@H]2[C@@H]3C(=O)N(CCC(=O)OCC)C(=O)[C@@H]3CC[C@@H]12`, the z-score was -0.139.

`CCN1C(=O)[C@H]2[C@H]3[C@H](O)[C@H](O)CC(=NO[C@@H]4O[C@H](CO)[C@@H](O)[C@H](O)[C@H]4O)[C@@H]3CC[C@H]2C1=O` yielded a z-score of 0.459.

Turning to `COCC1=C2[C@@H](CCc3ccccc3)OB(O)C[C@@H]2n2c(=O)n(-c3ccccc3)c(=O)n2C1`, the z-score is 0.581.

`CN1C(=O)C2C=CC(C(O)c3ccc(Br)cc3)N(N(c3ccccc3)c3ccccc3)C2C1=O` (configuration not stated): the z-score worked out at 1.34.

The compound `CC(CCN1CCCCc2nc(C)c(C)cc21)=NOC(C)CN1CCCCc2nc(C)c(C)cc21` (configuration not stated) gave a z-score of 0.828.

The test system of a further test is Lefty1. In words: Lefty1 protein binding to printed compounds – biochemical, small-molecule microarray, 635/667 nm fluorescence, primary screen (AID 1139). The note with it: fluorescence 635/667, higher = more signal.
Consider `CO[C@@H]1COC(=O)[C@@H]2CCCN2C(=O)[C@@H](C)COC(=O)[C@H](COCc2ccccc2)NC(=O)CC=C[C@H]1C`, for which the composite z-score is 0.698.

Compound `C#CCCCON=C1C[C@@H](O)[C@@H](O)[C@@H]2[C@@H]3C(=O)N([C@@H](C)c4ccccc4)C(=O)[C@@H]3CC[C@H]12` displayed a composite z-score of 0.535.

Consider `COCCCNC(=O)[C@@]1(C)c2ccccc2C(=O)N(Cc2ccc(OC(F)(F)F)cc2)[C@H]1c1ccc(CO)cc1`, for which the composite z-score is -1.02.

The compound `C=COC[C@H]1CN2[C@@H](CC[C@@H](C)[C@@H]2c2ccc(Br)cc2)C(=O)O1` had a composite z-score of 0.51.

Consider `CC(CCN1CCCCc2nc(C)c(C)cc21)=NOC(C)CN1CCCc2nc(C)c(C)cc21` (configuration not stated), for which the composite z-score is 1.45.

With `CC(C)=NOCc1ccc(-c2cc(-c3ccccc3)no2)cc1`, the composite z-score turned out to be 0.003.

On to `CCc1cc2c(nc1CC)CCN(CCC(C)=NOC[C@@H](O)[C@H]1O[C@@H]3OC(C)(C)O[C@@H]3[C@H]1O)C2`, for which the composite z-score turned out to be 0.446.

As for `COc1cccc([C@H]2Oc3ccc(OC)cc3C(=NO[C@H](C)c3cn([C@@H]4COC[C@H]4O)nn3)[C@@H]2O)c1`, the composite z-score is -0.601.

Compound `O=C(NN=C1C[C@@H](O)[C@@H](O)[C@@H]2[C@@H]3C(=O)N(c4ccc(F)cc4F)C(=O)[C@@H]3CC[C@@H]12)OCc1ccccc1` yielded a composite z-score of 0.341.

Turning to `CCOC(=O)[C@H](Cc1ccccc1)NC(=O)CCC1CC(OC(=O)NCc2ccc3c(c2)OCO3)CC2(CCCC(COC(=O)NCc3cccc(C(F)(F)F)c3)O2)O1` (some centres not stated), the composite z-score amounted to 0.955.

Regarding `C[C@@H](c1ccccc1)N1C(=O)[C@H]2[C@H]3[C@H](O)C=CC(=O)[C@@H]3CC[C@H]2C1=O`, the composite z-score was 0.752.

On to `Cc1cc2c(c(=O)o1)[C@H](O)[C@H]1O[C@H]1C2=O`, for which the composite z-score is -0.32.

Take `COc1ccc(COC(=O)NN=C2C[C@@H](O)[C@@H](O)[C@@H]3[C@@H]4C(=O)N(c5ccc(F)cc5F)C(=O)[C@@H]4CC[C@@H]23)cc1`: the composite z-score is -0.291.

With `CO[C@@H]1COC(=O)CCC[C@@H](C)[C@H](OC)COC(=O)CCC[C@H]1C`, the composite z-score came out at 0.958.

As to `O=C1C[C@@H](O)[C@@H](O)[C@@H]2[C@@H]3C(=O)N(Cc4ccc5c(c4)OCO5)C(=O)[C@@H]3CC[C@@H]12`, the composite z-score is 0.549.

Consider `CC=CC1=C(CO)[C@H](O)[C@H]2O[C@H]2[C@H]1O`, for which the composite z-score amounted to 0.871.

The compound `CC(C)[C@H](NC(=O)OC(C)(C)C)[C@@H](O)CC(=O)OC(C)(C)C` came in with a composite z-score of 0.123.

As for `CO[C@H]1COC(=O)[C@@H]2CCCN2C(=O)CC=C[C@@H](C)[C@H](OC)COC(=O)CC=C[C@@H]1C`, the composite z-score was 1.62.

The compound `COC(=O)[C@H](C)NC(=O)CCC1CC(OC(=O)NCCc2ccc(F)cc2)CC2(CCCC(COC(=O)NCCc3ccc(Cl)cc3)O2)O1` (some centres not stated) came in with a composite z-score of 1.25.

`CC(C)=CCCC(C)=CCON=C1[C@H]2CCn3c(=O)n(C)c(=O)n3[C@H]2[C@H](O)[C@@H]2O[C@H]12`: the composite z-score turned out to be 1.37.

Turning to `O=C(NN=C1C[C@@H](O)[C@@H](O)[C@@H]2[C@@H]3C(=O)N(c4cccc(Oc5ccccc5)c4)C(=O)[C@@H]3CC[C@@H]12)OCc1ccccc1`, the composite z-score came out at 0.211.

Compound `CC(=O)OC[C@H]1O[C@H](C#CCCCc2ccccc2)C=C[C@@H]1OC(C)=O` displayed a composite z-score of 0.696.

Turning to `CC(CCN1CCc2nc(-c3ccccc3)c(-c3ccccc3)cc2C1)=NO[C@H](C)c1cn([C@@H]2COC[C@H]2O)nn1`, the composite z-score came to 0.712.

For the compound `O[C@@H](Cc1ccccc1)[C@H]1C2C=CCCC(c3ccccc3)=C2CN1Cc1cccc(Cl)c1` (some centres not stated), the composite z-score came out at 0.625.

Turning to `COc1ccc([Si](C)(C)[C@H]2[C@H](CCO)O[C@@]3(C(=O)N(Cc4cccc(NC(=O)[C@H](C)O)c4)c4ccccc43)[C@@H]2C)cc1`, the composite z-score was found to be 1.23.

For `O=C1NC(=O)C2C1C=CC(C(O)Cc1ccccc1)N2Nc1ccccn1` (configuration not stated), the composite z-score is -0.174.

Turning to `CC(CCC(=O)OC[C@H]1O[C@H](C#Cc2ccccc2)C=C[C@@H]1Oc1ccc(C)cc1)=NOC[C@@H](O)COCc1ccco1`, the composite z-score was -2.17.

As to `CC1CC/C=C\[C@H]2OC34C=CCN(Cn5nnc6ccccc65)C(=O)[C@H]3N(CCO)C(=O)[C@@H]4C2C(=O)O1` (some centres not stated), the composite z-score is -0.428.

In turn, `CCOC(=O)CCN1C(=O)[C@H]2[C@H]3[C@H](O)[C@H](O)CC(=NNC(=O)OCc4ccc(OC)cc4)[C@@H]3CC[C@H]2C1=O` showed a composite z-score of 0.833.

In turn, `CCN1C(=O)[C@H]2[C@H]3[C@H](O)[C@H](O)CC(=NOC(C)CN4CCCCc5nc(C)c(C)cc54)[C@@H]3CC[C@H]2C1=O` (some centres not stated) gave a composite z-score of 0.672.

As for `C#CCCCON=C1C[C@@H](O)[C@@H](O)[C@@H]2[C@@H]3C(=O)N(CCC(=O)OCC)C(=O)[C@@H]3CC[C@@H]12`, the composite z-score is -0.655.

Turning to `CCN1C(=O)[C@H]2[C@H]3[C@H](O)[C@H](O)CC(=NO[C@@H]4O[C@H](CO)[C@@H](O)[C@H](O)[C@H]4O)[C@@H]3CC[C@H]2C1=O`, the composite z-score came to 0.232.

As to `COCC1=C2[C@@H](CCc3ccccc3)OB(O)C[C@@H]2n2c(=O)n(-c3ccccc3)c(=O)n2C1`, the composite z-score was found to be 0.336.

As to `CN1C(=O)C2C=CC(C(O)c3ccc(Br)cc3)N(N(c3ccccc3)c3ccccc3)C2C1=O` (configuration not stated), the composite z-score was -0.409.

Regarding `CC(CCN1CCCCc2nc(C)c(C)cc21)=NOC(C)CN1CCCCc2nc(C)c(C)cc21` (configuration not stated), the composite z-score is 1.6.
